The text below walks through data of PubChem BioAssay (NCATS).

Values joined by “and” are separate entries in the source; they are usually repeats but may differ in a detail not shown here. Equal values may be shown once. Results filed as inconclusive are left out. Active and inactive are the calls of the source. Unless noted, calls follow the shape of the dose curve; as a rule, active = well fitted curve in the direction sought with a large enough effect; inconclusive = small, poorly fitted or top-dose-only effect, or another doubt; inactive = no such curve, though single readings can be large; an effect the other way counts as inactive or inconclusive.

Assay [1] has as its target Calcium and integrin-binding protein 1 (Homo sapiens) (UniProt Q99828). As to the kind of experiment: Primary qHTS for Identification of Calcium Integrin Binding Protein 1 (CIB1) Competitor (AID 1508620).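 Also: GST tagged CIB1 binding a fluorescein labelled alphaIIb integrin peptide tracer; top concentration of the series differs between compounds; % is scaled to controls: 0 for no effect and ±100 for the full control effect.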 The gist of the method:
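CIB1-GST (1 uM final) and compound incubated 15 min at room temperature before adding FITC-alphaIIb peptide tracer (100 nM final). Competition for binding read by fluorescence polarization (ex 480, em 540) after another 15 min at room temperature.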

Assay [2] is described as follows: Primary qHTS for small molecule stabilizers of the endoplasmic reticulum resident proteome: Secreted ER Calcium Modulated Protein (SERCaMP) assay (AID 1508630). Also: % is scaled to controls: 0 for no effect and ±100 for the full control effect. The gist of the method:
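GLuc-SERCaMP-expressing SH-SY5Y cells, pretreated 16 h with compound, are challenged with thapsigargin to empty ER calcium stores; after 4 h, coelenterazine is added directly to the medium and luminescence is imaged.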

Assay [3] can be described thus: A High-Content qHTS Against Drug Library for the Identification of Small Molecules that Inhibit DYT1 Early Onset Primary Dystonia-Associated Cell Pathology (AID 1645839; calls by dose curve). The gist of the method:
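In this high-content image screen, delE TorsinA mislocalization in inducible Flp-In 293 cells is scored as %pathology, with cell count serving as the counterscreen. Compound exposure lasts 48 h under tetracycline induction in reduced-serum medium.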

Assay [4] addresses Cytochrome P450 2D6 (Homo sapiens) (UniProt P10635). Nature of the assay: Cytochrome P450 family 2 subfamily D member 6 (CYP2D6) small molecule antagonists: luciferase biochemical (cell-free) qHTS assay (AID 1645840; active = well fitted curve in the direction sought with a large enough effect in the repeat runs; an effect the other way counts as inactive or inconclusive; also: nearly all actives have a fitted effect of over 55% in size; also: potency is read from the fitted curve at half-maximal effect). The gist of the method:
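P450-Glo luminescent screen: recombinant CYP2D6 enzyme–proluciferin substrate mix preincubated with compound 10 min at room temperature, then NADPH regeneration added for 1 h at room temperature. Detection reagent added for 20 min; luciferin light read as relative luminescence units.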

The target of assay [5] is Cytochrome P450 2C9 (Homo sapiens) (UniProt P11712). As to the kind of experiment: Cytochrome P450 family 2 subfamily C member 9 (CYP2C9) small molecule antagonists: luciferase biochemical (cell-free) qHTS assay (AID 1645842; active = well fitted curve in the direction sought with a large enough effect in the repeat runs; an effect the other way counts as inactive or inconclusive; also: nearly all actives have a fitted effect of over 55% in size; also: potency is read from the fitted curve at half-maximal effect). Summed up: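 Luminescence, after 20 min with luciferin detection reagent, reflected CYP2C9 turnover during a 1 h NADPH-driven reaction at 37C. Enzyme-substrate mix contained 0.4% bovine serum albumin and was preincubated with compound 10 min at room temperature.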
Sequence of Cytochrome P450 2C9 (Homo sapiens) (P11712 whole entry, looked up): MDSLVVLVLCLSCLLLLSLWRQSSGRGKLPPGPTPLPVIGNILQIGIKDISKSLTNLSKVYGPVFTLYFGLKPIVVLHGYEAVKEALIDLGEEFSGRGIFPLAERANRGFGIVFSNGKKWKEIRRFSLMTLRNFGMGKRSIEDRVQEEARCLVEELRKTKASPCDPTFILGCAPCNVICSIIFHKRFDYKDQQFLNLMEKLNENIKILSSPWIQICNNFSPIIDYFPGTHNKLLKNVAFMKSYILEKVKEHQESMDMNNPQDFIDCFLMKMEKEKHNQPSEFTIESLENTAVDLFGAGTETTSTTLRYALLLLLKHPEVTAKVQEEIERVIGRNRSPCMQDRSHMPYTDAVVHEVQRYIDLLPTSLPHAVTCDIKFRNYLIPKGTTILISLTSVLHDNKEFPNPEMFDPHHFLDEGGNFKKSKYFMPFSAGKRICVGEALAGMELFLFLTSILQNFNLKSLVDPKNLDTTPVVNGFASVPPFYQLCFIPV

Assay [6] is described as follows: Cytotoxicity counterscreen for inhibitors of SARS-CoV-2 cell entry (AID 1645845; calls by dose curve; also: nearly all actives have a fitted effect of over 50% in size). The gist of the method:
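48 h compound treatment (after 1 h preincubation), HEK293-ACE2 cells, 37 C/5% CO2; ATP luminescence endpoint; normalized to cell wells and media blanks.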

The nature of assay [7]: Primary qHTS for inhibitors of nuclear receptor binding SET domain protein 2 (NSD2) in an isogenic RCH-ACV NSD2 p.E1099K mutant (9B) (AID 1645876). Also: nearly all actives have a fitted effect of over 70% in size. Also: potency is read from the fitted curve at half-maximal effect.
The nature of assay [8]: Primary qHTS for inhibitors of nuclear receptor binding SET domain protein 2 (NSD2) in an RCH-ACV wild type WT cells (2C) (AID 1645877). Also: nearly all actives have a fitted effect of over 70% in size.
Assay [9] addresses N-terminal Xaa-Pro-Lys N-methyltransferase 1 (Homo sapiens) (UniProt Q9BV86). Nature of the assay: Confirmatory qHTS for Inhibitors of N-terminal methyltransferase 1 (NTMT1): MTaseGlo Assay (AID 1645874).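 Also: luminescence from SAH made as NTMT1 methylates SPKRIA peptide using SAM; 0% = DMSO control and -100% = no-enzyme control; nearly all actives have a fitted effect of over 65% in size.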 The gist of the method: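 qHTS format: NTMT1 125 nM, SAM 100 uM, peptide SPKRIA 1 uM final; 15 min compound preincubation, 30 min reaction at room temperature. MTase-Glo luminescence.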

Assay [10] is described as follows: Primary qHTS to identify inhibitors of SARS-CoV-2 cell entry (AID 1645846; calls by dose curve; also: nearly all actives have a fitted effect of over 45% in size). The conditions noted are these: activity change, negative = inhibition: at 57.1 µM (top of the series) unless noted. Summed up:
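Entry measured by luciferase signal 48 h after adding SARS-CoV-2-S pseudotyped MLV particles to HEK293-ACE2 cells preincubated 1 h with compounds. Normalisation: bald particles and spike particles.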

The nature of assay [11]: Counterscreen qHTS for small molecule stabilizers of the endoplasmic reticulum resident proteome: GLuc-NoTag assay (AID 1508627).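 Also: 0% = thapsigargin alone and -100% = DMSO vehicle control.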 Summed up:
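Luminescence of Gaussia luciferase secreted into the medium (coelenterazine, 0.07x final, unlysed cells) was the read-out. Human SH-SY5Y neuroblastoma cells constitutively secreting untagged GLuc received compound for 19 h, then 100 nM thapsigargin for 4 h.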

A short description of assay [12]: Confirmatory qHTS for small molecule stabilizers of the endoplasmic reticulum resident proteome: Secreted ER Calcium Modulated Protein (SERCaMP) assay (AID 1508628). Also: nearly all actives have a fitted effect of over 40% in size. Also: potency is read from the fitted curve at half-maximal effect. Summed up: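 SH-SY5Y cells stably expressing GLuc-SERCaMP, treated 16 h with compound (primary 1.53, 7.67, 38.3 uM; confirmation 11 concentrations, up to 76.6 uM), then 100 nM thapsigargin for 4 h. Secreted Gaussia luciferase in medium read by coelenterazine luminescence.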

Assay [13] in a line: Cell Viability qHTS for small molecule stabilizers of the endoplasmic reticulum resident proteome (AID 1508629).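 Also: human SH-SY5Y neuroblastoma cells carrying the GLuc-SERCaMP reporter; compound exposure about 46 h in total before the viability read; % is scaled to controls: 0 for no effect and ±100 for the full control effect.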 The conditions noted are these: cell viability counter-screen, 100 nM thapsigargin for final 4 h. The text has this: Assay Provider: Brandon K. Harvey Ph.D.
National Institute on Drug Abuse, National Institutes of Health, Baltimore, MD
Endoplasmic reticulum (ER) dysregulation is associated with human pathologies including neurodegenerative, cardiovascular, muscular, and diabetic conditions. Maintenance of ER calcium is critical for functions of the ER and its depletion can lead to loss of ER resident proteins, in a process termed exodosis. Therapeutic compounds capable of attenuating the redistribution of ER proteins under pathological conditions may slow or stop disease progression. To identify such compounds, we performed a quantitative high-throughput screen (qHTS) using the SERCaMP assay, which monitors secretion of ER resident proteins triggered by calcium depletion.
SERCaMP was initially developed as a reporter of ER calcium homeostasis using a Gaussia luciferase with a modified signal peptide and carboxy-terminus (GLuc-SERCaMP), modifications that confer secretion of the reporter in response to ER calcium depletion (Henderson et al., 2014). […]
9; Detection; Luminescence; ViewLux imaging system […]
7; Cell viability was measured using the CellTiter-Glo Luminescent Cell Viability Assay (Promega). […]
9; Luminescence was measured using a ViewLux CCD imaging system (Perkin Elmer) equipped with clear filters.

The target of a further assay is Papain (Carica papaya) (UniProt P00784). Nature of the assay: Primary qHTS assay for inhibitors of the protease papain (AID 1645873).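 Also: papain turnover of Z-FR-AMC read as the AMC fluorescence gain over 10 min; % is scaled to controls: 0 for no effect and ±100 for the full control effect.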
Sequence of Papain (Carica papaya) (P00784 whole entry, looked up): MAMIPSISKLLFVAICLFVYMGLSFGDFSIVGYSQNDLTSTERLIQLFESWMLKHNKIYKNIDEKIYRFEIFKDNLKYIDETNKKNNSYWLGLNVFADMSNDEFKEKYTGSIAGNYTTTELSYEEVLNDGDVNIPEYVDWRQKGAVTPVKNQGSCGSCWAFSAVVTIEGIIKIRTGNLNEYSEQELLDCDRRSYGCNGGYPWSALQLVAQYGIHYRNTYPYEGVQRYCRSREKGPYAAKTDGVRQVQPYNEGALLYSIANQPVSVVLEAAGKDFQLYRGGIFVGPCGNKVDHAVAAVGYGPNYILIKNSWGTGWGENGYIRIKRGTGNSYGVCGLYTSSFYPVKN

Sequence of Cytochrome P450 2D6 (Homo sapiens) (P10635 whole entry, looked up): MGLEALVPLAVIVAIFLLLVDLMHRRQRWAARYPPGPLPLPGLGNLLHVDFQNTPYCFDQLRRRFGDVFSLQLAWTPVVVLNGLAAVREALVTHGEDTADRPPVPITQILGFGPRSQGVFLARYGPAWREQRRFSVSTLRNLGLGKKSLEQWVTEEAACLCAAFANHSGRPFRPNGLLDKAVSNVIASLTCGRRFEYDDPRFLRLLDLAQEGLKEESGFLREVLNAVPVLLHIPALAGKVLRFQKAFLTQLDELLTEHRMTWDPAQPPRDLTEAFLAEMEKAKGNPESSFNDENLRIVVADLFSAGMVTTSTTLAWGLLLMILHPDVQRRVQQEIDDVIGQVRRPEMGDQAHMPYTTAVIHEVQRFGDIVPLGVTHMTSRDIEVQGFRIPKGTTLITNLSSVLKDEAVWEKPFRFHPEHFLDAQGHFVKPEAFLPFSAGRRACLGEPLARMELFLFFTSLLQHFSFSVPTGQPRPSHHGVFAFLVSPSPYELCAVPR
Sequence of Calcium and integrin-binding protein 1 (Homo sapiens) (Q99828 whole entry, looked up): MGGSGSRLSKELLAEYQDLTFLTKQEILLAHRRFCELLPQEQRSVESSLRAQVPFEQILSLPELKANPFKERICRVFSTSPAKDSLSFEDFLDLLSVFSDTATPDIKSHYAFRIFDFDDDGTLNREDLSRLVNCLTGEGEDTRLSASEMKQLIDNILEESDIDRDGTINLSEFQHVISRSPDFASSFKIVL
Sequence of N-terminal Xaa-Pro-Lys N-methyltransferase 1 (Homo sapiens) (Q9BV86 whole entry, looked up): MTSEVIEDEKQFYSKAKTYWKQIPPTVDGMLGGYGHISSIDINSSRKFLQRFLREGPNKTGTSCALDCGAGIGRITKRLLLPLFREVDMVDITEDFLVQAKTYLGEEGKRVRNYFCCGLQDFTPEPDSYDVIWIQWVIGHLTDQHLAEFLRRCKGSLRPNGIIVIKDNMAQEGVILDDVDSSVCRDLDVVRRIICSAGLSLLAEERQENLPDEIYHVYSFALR

In the case of `C[N+]1(CCF)[C@@H]2CC[C@H]1CC(OC(=O)C(O)(c1ccccc1)c1ccccc1)C2` (some centres not stated), the Potency result in [1], in assay [2], in assay [5], in assay [6], in [7] and in assay [8] was “inactive” throughout. The molecule was classed as inactive in assay [3]. Moreover, in [4], the Potency is 15.5 µM (active).
Consider `C[C@]12CCC(=O)C=C1CC[C@@H]1[C@@H]2CC[C@@]2(C)[C@H]1CC[C@]2(C)O`, for which the Potency entry in assay [1], in [2], in assay [4] and in [5] was “inactive” each time. Further, the result in [3] and in assay [9] was inactive. The Potency in assay [7] was 23.7 µM (active).
In the case of `COP(=S)(OC)Oc1cc(Cl)c(Cl)cc1Cl`, the Potency result in assay [1], in assay [2], in assay [4], in assay [6], in assay [10] and in [7] was “inactive” throughout. In addition, the Potency entry in [8] was “inactive”. In [3], the molecule was classed as inactive. Besides, the Potency in assay [5] is 6.92 µM (active).
Regarding `COc1c2c(cc3c1OCO3)CCN(C)C2`, the Potency result in assay [1], in [12], in assay [5], in assay [7] and in assay [8] was “inactive” throughout. The molecule was called inactive in [11] and in assay [3]. Besides, the max response in [13] was 7.99% (inactive). Besides, the Potency in [4] was 2.45 µM (active). Moreover, in [10], the activity change, negative = inhibition is -9.9%.
In the case of `CN1C(=O)CCS(=O)(=O)C1c1ccc(Cl)cc1` (configuration not stated), the Potency entry in [1], in assay [2], in assay [4], in assay [5], in [6] and in assay [7] was “inactive” each time. Besides, in [8], the Potency entry is “inactive”. Further, the outcome (in [3]; with Papain (Carica papaya)) was inactive. Further, the activity change, negative = inhibition in assay [10] was -18.3% and 4.93%.
For `C[C@H]1[C@@H]2Cc3ccc(O)cc3[C@@]1(C)CCN2C`, the Potency entry in assay [1], in assay [5], in assay [7] and in assay [8] was “inactive” throughout. Further, the outcome in [11] and in assay [3] was inactive. Further, the Potency was 22.4 µM (active) in [12] and 107 µM (active) in assay [4].
With `CCc1cc2c(s1)-n1c(C)nnc1CN=C2c1ccccc1Cl`, the Potency result in assay [1], in assay [2], in assay [4], in assay [5] and in [6] was “inactive” in each case. Further, in assay [3], the call was inactive.
Take `CN1C(=O)COc2c(C(=O)NC3CN4CCC3CC4)cc(Cl)cc21` (configuration not stated): the Potency entry in assay [1], in [2], in assay [4], in assay [5], in assay [6] and in assay [7] was “inactive” throughout. Also, the Potency result in assay [8] is “inactive”. Moreover, the call in assay [3] was inactive. In addition, the activity change, negative = inhibition in assay [10] was -14.3%.
